# According to PMC7862700, “An all-to-all approach to the identification of sequence-specific readers for epigenetic DNA modifications on cytosine”:
# What was measured:
# Experiment in all cases: DAPPL (digital affinity profiling via proximity ligation, sequencing); 10 mM Tris-HCl pH 7.5, 50 mM NaCl, 1 mM DTT, 4% glycerol, room temperature, 30 min; GST-TFs on glutathione beads, 16-mer random dsDNA library, 0.1% formaldehyde crosslink after washing; high values mean tight binding
# FLI1 = target: T1, FLI1 (Homo sapiens, UniProt Q01543 1-452); details: protein: recombinant; tags: N-terminal GST; dsDNA, one strand shown
# T1 sequence: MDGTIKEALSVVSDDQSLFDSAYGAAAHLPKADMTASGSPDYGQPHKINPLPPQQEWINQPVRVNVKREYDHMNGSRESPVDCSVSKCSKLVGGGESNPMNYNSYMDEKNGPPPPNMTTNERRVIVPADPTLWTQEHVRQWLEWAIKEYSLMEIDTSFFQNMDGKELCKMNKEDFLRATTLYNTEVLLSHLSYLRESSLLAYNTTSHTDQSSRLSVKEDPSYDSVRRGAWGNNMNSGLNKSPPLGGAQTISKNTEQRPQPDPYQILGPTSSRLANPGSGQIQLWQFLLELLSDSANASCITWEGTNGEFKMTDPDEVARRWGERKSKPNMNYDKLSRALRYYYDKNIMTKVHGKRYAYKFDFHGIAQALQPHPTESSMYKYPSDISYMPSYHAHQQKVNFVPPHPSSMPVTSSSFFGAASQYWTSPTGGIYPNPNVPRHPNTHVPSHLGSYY
# Outline: (§1)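 After expression in yeast as GST fusions, human transcription factors were bound to glutathione beads, DNA-barcoded and mixed with a tag-only sample. The pools were incubated with 200 nmole of a 16-mer random double-stranded DNA library in Tris/NaCl/DTT/glycerol buffer (30 min, room temperature), washed and crosslinked with 0.1% formaldehyde. Proximity ligation with BsaI/T4 ligase ran for 1 h at 37 °C, before PCR amplification and sequencing on an Illumina NextSeq500. Binding signal is a hexamer's read frequency for a factor divided by its frequency for the tag-only sample.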
# ELK1 = target: T2, ELK1 (Homo sapiens, UniProt P19419 1-428); details: protein: recombinant; tags: N-terminal GST; dsDNA, one strand shown
# T2 sequence: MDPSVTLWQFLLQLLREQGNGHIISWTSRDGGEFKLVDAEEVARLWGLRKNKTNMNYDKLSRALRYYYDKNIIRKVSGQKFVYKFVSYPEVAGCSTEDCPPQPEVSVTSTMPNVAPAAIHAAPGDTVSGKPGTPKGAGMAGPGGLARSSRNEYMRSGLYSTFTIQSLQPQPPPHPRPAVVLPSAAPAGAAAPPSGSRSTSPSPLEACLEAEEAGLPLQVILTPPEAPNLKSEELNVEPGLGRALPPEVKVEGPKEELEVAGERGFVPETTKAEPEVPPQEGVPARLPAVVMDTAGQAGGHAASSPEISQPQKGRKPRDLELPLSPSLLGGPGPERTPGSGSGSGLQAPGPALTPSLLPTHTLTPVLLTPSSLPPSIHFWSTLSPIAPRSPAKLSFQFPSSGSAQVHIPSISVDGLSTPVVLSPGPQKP
# Outline: as §1
# GABPA = target: T3, GABPA (Homo sapiens, UniProt Q06546 1-454); details: protein: recombinant; tags: N-terminal GST; dsDNA, one strand shown
# T3 sequence: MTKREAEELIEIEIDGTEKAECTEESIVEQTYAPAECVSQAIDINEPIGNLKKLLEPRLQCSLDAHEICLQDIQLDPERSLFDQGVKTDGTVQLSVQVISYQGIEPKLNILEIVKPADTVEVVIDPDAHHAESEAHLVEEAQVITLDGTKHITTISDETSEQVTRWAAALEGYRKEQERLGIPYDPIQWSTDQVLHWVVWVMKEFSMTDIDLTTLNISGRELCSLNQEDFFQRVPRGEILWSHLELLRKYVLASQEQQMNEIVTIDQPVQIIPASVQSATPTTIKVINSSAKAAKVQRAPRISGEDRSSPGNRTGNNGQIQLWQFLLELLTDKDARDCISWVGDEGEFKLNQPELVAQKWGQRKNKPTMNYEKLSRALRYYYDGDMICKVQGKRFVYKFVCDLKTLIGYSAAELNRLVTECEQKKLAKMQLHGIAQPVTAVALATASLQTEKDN
# Outline: as §1
# ERG = target: T4, ERG (Homo sapiens, UniProt P11308 1-479); details: protein: recombinant; tags: N-terminal GST; dsDNA, one strand shown
# T4 sequence: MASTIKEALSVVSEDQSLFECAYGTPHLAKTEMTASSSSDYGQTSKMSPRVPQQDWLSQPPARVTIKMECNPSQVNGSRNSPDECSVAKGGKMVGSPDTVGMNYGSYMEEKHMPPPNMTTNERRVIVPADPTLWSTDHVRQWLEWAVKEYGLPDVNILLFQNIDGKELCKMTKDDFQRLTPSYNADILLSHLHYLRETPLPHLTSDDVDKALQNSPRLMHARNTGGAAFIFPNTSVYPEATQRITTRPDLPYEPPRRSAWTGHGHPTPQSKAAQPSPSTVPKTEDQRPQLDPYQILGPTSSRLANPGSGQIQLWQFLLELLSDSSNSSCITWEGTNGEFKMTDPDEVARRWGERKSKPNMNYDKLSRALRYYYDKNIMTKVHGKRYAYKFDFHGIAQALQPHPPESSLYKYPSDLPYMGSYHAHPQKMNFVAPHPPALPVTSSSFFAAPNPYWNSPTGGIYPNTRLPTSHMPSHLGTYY
# Outline: as §1
# ELF1 = ELF1 (Homo sapiens, UniProt P32519 1-619); details: protein: recombinant; tags: N-terminal GST; dsDNA, one strand shown
# Sequence of ELF1 (P32519 whole entry): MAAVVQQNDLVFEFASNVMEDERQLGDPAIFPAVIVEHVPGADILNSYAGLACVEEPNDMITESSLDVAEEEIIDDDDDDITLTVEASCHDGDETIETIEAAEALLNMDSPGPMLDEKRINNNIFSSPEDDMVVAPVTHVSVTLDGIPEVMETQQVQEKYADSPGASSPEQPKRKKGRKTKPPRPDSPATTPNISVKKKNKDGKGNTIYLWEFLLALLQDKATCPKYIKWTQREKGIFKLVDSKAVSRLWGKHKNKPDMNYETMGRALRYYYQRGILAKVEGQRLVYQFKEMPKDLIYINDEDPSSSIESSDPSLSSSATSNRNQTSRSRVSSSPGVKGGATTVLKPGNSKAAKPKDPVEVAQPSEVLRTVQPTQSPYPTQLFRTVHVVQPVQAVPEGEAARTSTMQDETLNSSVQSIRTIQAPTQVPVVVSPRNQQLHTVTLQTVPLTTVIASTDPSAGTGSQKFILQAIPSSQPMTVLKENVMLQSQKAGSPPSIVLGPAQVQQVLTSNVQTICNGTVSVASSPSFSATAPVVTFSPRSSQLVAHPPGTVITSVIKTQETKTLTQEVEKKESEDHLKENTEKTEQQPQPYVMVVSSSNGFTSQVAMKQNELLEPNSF
# Outline: as §1
# EHF = target: T5, EHF (Homo sapiens, UniProt Q9NZC4 1-300); details: protein: recombinant; tags: N-terminal GST; dsDNA, one strand shown
# T5 sequence: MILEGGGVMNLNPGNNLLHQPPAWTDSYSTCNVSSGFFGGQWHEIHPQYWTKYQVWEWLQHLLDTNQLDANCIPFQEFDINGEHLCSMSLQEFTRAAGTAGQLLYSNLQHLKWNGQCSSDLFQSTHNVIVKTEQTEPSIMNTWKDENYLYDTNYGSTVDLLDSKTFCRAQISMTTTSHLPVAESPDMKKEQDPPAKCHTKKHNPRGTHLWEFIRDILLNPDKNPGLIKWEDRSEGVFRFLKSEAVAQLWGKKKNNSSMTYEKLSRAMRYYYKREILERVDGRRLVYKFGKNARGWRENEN
# Outline: as §1
# SPI1 = SPI1 (Homo sapiens, UniProt P17947 1-270); details: protein: recombinant; tags: N-terminal GST; dsDNA, one strand shown
# Outline: as §1
# SPIB = SPIB (Homo sapiens, UniProt Q01892 1-262); details: protein: recombinant; tags: N-terminal GST; dsDNA, one strand shown
# Sequence of SPIB (Q01892 whole entry): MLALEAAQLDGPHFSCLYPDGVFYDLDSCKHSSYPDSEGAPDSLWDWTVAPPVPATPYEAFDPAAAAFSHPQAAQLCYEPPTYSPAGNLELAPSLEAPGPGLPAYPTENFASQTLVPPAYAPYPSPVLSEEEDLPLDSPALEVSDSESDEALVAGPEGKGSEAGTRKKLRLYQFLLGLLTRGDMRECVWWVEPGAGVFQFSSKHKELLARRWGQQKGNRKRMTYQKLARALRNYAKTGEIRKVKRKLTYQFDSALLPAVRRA
# Outline: as §1
# ELK3 = target: T6, ELK3 (Homo sapiens, UniProt P41970 1-407); details: protein: recombinant; tags: N-terminal GST; dsDNA, one strand shown
# T6 sequence: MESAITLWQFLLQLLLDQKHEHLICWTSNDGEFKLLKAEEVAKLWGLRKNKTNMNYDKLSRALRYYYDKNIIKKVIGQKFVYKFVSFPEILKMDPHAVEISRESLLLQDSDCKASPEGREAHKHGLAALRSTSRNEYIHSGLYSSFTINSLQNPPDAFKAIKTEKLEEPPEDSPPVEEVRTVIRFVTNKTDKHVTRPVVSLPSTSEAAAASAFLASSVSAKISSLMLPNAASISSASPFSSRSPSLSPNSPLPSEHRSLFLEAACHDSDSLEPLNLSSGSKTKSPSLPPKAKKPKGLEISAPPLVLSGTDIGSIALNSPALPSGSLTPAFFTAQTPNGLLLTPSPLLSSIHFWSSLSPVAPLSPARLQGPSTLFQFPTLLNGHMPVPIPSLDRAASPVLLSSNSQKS
# Outline: as §1
# FEV = target: T7, FEV (Homo sapiens, UniProt Q99581 1-238); details: protein: recombinant; tags: N-terminal GST; dsDNA, one strand shown
# T7 sequence: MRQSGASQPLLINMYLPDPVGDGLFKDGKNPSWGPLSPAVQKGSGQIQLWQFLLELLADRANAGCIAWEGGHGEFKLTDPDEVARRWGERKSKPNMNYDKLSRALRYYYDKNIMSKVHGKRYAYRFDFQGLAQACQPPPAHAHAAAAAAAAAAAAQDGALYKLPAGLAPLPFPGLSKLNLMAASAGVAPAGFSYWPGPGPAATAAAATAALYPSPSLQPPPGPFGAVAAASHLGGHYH
# Outline: as §1
# ETV5 = ETV5 (Homo sapiens, UniProt P41161 1-510); details: protein: recombinant; tags: N-terminal GST; dsDNA, one strand shown
# Sequence of ETV5 (P41161 whole entry): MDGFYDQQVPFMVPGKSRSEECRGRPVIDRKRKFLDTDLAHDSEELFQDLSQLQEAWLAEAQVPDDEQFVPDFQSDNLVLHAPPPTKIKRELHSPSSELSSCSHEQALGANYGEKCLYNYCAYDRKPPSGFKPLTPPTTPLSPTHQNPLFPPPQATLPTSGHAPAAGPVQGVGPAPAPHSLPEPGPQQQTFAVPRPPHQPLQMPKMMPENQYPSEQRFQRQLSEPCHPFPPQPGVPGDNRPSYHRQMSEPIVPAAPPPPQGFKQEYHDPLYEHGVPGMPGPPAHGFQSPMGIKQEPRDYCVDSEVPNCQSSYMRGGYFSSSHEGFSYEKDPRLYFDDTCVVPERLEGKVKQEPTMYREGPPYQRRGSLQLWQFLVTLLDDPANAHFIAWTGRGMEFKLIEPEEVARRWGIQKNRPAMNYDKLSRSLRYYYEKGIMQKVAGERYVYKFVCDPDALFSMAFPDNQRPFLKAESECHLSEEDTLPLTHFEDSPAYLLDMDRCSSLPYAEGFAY
# Outline: as §1
# HSF1 = HSF1 (Homo sapiens, UniProt Q00613 1-529); details: protein: recombinant; tags: N-terminal GST; chain copies: 3; dsDNA, one strand shown
# Sequence of HSF1 (Q00613 whole entry): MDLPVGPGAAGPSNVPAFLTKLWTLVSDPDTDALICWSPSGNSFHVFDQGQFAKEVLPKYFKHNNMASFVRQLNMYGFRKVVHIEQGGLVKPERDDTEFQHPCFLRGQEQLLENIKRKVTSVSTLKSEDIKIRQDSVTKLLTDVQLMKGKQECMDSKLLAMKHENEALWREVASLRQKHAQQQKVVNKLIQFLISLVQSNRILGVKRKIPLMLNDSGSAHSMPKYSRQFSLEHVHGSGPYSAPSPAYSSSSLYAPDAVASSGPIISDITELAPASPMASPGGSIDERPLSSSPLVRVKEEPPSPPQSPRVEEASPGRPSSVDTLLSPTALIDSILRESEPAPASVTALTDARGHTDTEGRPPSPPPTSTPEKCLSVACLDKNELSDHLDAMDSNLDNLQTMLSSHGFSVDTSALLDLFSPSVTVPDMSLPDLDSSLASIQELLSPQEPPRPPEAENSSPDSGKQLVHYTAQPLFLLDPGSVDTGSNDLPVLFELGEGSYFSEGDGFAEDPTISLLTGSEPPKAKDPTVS
# Outline: as §1
# SPIC = target: T8, SPIC (Homo sapiens, UniProt Q8N5J4 1-248); details: protein: recombinant; tags: N-terminal GST; dsDNA, one strand shown
# T8 sequence: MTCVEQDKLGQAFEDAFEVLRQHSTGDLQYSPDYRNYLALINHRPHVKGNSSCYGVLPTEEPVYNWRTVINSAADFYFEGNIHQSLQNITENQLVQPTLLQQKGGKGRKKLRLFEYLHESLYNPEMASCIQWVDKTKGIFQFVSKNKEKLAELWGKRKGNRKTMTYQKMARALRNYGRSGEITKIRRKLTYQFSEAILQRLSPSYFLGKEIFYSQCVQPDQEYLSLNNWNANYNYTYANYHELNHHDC
# Outline: as §1
# ELF4 = ELF4 (Homo sapiens, UniProt Q99607 1-663); details: protein: recombinant; tags: N-terminal GST; dsDNA, one strand shown
# Sequence of ELF4 (Q99607 whole entry): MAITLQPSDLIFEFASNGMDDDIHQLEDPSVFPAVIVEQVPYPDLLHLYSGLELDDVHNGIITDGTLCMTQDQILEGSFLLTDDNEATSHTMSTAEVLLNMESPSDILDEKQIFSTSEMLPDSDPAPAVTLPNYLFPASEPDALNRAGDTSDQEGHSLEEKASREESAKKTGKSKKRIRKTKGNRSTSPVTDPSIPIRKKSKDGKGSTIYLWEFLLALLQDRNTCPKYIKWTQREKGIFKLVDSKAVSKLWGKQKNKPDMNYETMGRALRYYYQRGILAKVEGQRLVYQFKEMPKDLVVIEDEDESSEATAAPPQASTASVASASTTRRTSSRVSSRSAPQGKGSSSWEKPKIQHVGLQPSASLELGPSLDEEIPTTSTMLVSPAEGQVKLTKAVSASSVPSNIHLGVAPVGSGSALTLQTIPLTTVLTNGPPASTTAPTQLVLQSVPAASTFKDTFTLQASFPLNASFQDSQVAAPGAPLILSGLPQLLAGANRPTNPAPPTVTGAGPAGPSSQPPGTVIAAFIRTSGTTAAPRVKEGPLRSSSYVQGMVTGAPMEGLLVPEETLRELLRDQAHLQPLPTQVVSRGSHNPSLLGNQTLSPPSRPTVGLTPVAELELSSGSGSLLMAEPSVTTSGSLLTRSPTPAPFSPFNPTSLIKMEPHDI
# Outline: as §1
# ELK4 = target: T9, ELK4 (Homo sapiens, UniProt P28324-2 1-405); details: protein: recombinant; tags: N-terminal GST; dsDNA, one strand shown
# T9 sequence: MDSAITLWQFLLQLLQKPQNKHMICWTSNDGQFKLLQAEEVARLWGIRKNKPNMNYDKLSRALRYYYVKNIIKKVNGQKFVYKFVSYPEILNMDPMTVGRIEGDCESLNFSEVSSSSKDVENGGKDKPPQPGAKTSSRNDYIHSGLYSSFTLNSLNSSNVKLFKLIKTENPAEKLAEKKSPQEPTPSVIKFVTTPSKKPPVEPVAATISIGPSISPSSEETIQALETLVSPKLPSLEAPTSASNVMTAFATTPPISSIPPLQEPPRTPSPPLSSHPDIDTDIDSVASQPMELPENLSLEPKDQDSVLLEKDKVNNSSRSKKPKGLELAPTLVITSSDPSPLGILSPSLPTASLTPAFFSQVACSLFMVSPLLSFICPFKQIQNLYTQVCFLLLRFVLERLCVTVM
# Outline: as §1
# ETV2 = target: T10, ETV2 (Homo sapiens, UniProt O00321 1-342); details: protein: recombinant; tags: N-terminal GST; dsDNA, one strand shown
# T10 sequence: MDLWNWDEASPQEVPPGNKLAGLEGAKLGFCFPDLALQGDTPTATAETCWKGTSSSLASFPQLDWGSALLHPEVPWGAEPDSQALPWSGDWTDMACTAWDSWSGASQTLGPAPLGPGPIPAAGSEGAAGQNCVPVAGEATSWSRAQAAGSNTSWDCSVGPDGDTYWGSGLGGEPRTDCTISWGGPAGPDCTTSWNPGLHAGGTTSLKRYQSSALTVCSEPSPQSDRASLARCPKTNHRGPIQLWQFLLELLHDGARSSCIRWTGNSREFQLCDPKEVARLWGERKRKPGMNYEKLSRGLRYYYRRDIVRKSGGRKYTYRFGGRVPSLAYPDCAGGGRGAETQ
# Outline: as §1
# ELF3 = target: T11, ELF3 (Homo sapiens, UniProt P78545 1-371); details: protein: recombinant; tags: N-terminal GST; dsDNA, one strand shown
# T11 sequence: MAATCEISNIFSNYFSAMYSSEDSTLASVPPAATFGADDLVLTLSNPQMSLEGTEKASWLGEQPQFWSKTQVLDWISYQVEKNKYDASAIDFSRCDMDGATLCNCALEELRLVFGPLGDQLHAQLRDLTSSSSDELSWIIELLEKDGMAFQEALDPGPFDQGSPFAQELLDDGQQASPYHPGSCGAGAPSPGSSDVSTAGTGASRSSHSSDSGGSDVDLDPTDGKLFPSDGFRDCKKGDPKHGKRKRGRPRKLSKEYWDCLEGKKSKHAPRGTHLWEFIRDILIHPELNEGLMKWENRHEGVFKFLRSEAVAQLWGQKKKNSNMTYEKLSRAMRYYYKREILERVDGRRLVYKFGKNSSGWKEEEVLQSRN
# Outline: as §1
# CRX = CRX (Homo sapiens, UniProt O43186 1-299); details: protein: recombinant; tags: N-terminal GST; dsDNA, one strand shown
# Sequence of CRX (O43186 whole entry): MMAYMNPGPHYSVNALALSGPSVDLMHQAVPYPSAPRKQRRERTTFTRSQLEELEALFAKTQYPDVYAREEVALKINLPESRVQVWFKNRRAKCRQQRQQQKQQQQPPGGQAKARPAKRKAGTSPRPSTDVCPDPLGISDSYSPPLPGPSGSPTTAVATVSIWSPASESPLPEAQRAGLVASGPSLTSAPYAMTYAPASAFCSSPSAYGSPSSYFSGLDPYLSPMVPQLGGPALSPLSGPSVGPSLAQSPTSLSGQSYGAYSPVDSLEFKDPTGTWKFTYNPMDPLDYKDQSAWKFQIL
# Outline: as §1
# ETV1 = ETV1 (Homo sapiens, UniProt P50549 1-477); details: protein: recombinant; tags: N-terminal GST; dsDNA, one strand shown
# Sequence of ETV1 (P50549 whole entry): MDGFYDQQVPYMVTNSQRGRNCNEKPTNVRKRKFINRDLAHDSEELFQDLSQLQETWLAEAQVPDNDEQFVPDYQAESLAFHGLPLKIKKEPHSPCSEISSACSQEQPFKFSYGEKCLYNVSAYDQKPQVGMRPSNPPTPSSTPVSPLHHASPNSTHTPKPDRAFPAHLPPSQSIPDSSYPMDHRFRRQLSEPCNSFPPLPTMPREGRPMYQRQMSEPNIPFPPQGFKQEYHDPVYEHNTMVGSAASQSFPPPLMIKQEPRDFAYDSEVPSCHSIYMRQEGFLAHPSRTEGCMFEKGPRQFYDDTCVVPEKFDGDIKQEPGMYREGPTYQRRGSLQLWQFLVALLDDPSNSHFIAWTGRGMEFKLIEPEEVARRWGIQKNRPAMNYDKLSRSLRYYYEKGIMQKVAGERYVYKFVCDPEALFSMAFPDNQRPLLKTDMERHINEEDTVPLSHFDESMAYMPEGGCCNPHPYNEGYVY
# Outline: as §1
sequence,measurement,setting,value
TCCAAT,binding signal,FLI1,"1.21 fold enrichment (6-mer frequency, TF over GST control)"
same,binding signal,ELK1,"1.13 fold enrichment (6-mer frequency, TF over GST control)"
same,binding signal,GABPA,"1.18 fold enrichment (6-mer frequency, TF over GST control)"
same,binding signal,ERG,"1.13 fold enrichment (6-mer frequency, TF over GST control)"
same,binding signal,ELF1,"1.24 fold enrichment (6-mer frequency, TF over GST control)"
same,binding signal,EHF,"1.11 fold enrichment (6-mer frequency, TF over GST control)"
same,binding signal,SPI1,"1.14 fold enrichment (6-mer frequency, TF over GST control)"
same,binding signal,SPIB,"1.25 fold enrichment (6-mer frequency, TF over GST control)"
same,binding signal,ELK3,"1.16 fold enrichment (6-mer frequency, TF over GST control)"
same,binding signal,FEV,"1.21 fold enrichment (6-mer frequency, TF over GST control)"
same,binding signal,ETV5,"1.17 fold enrichment (6-mer frequency, TF over GST control)"
same,binding signal,HSF1,"1.23 fold enrichment (6-mer frequency, TF over GST control)"
same,binding signal,SPIC,"1.17 fold enrichment (6-mer frequency, TF over GST control)"
same,binding signal,ELF4,"1.21 fold enrichment (6-mer frequency, TF over GST control)"
same,binding signal,ELK4,"1.12 fold enrichment (6-mer frequency, TF over GST control)"
same,binding signal,ETV2,"1.24 fold enrichment (6-mer frequency, TF over GST control)"
same,binding signal,ELF3,"1.11 fold enrichment (6-mer frequency, TF over GST control)"
same,binding signal,CRX,"1.27 fold enrichment (6-mer frequency, TF over GST control)"
same,binding signal,ETV1,"1.17 fold enrichment (6-mer frequency, TF over GST control)"
